High-throughput results deposited in PubChem BioAssay by Broad Institute.
Shown are actives, neighbours in structure and some others; about 3% of the full set was active somewhere.
PfHsp90 set2 = inhibits growth of yeast expressing Plasmodium falciparum Hsp90; S. cerevisiae expressing PfHsp90, BacTiter-Glo ATP, 48 h; yeast lacking PDR1 and PDR3 efflux regulators; inhibition, % at 9.4 µM; 310,000 tested, 0.32% active; AID 504621;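 active = every replicate shows inhibition above about 80%, whatever the replicate mean, limit read from the data; inconclusive = mean inhibition reaches the set limit but some replicate falls short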;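 note: 0% = DMSO neutral controls and 100% = 20 µM radicicol positive controls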
MITF act = activators of MITF-driven TRPM1 promoter activity in SK-MEL-5 cells | activation, % at 12.5 µM | SK-MEL-5 TRPM1-promoter luciferase, 24 h; % of positive control, neutral wells = 0 | 300,000 tested, 0.75% active | AID 588334;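 active = mean activation of at least 80% with every replicate also reaching 80%; inconclusive = mean reaches 80% but some replicate falls short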;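 note: 0% = neutral control wells and 100% = parthenolide positive control wells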
Glyco luc inh = N-linked glycosylation inhibition; D54 ERlucT glycosylation luciferase reporter, 24 h; percent of 100 nM tunicamycin response; AID 588692; reporter increase, % at 12.5 µM; 360,000 tested, 0.23% active;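 active = mean luciferase reporter signal, scaled so untreated is 0 and the glycosylation-blocking control 100, at or above a set limit in every replicate; inconclusive = mean reaches the limit but not every replicate does; inactive = mean below the limit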;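 note: luciferase carries N-glycosylation sites so blocking glycosylation raises the light; 0% = median of neutral control wells and 100% = median of 100 nM tunicamycin wells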
Vif imaging = HIV Vif inhibition. 340,000 tested, 0.35% active. HEK293T cells, Vif self-association by quenched fluorescence, imaging, 24 h. inhibition, % at 7.49 µM; in the data active = inhibition above about 50%, passing the limit was not always enough; inconclusive = no clear call, values can overlap the other calls; inactive = below about 31%
Wnt act = activators of Wnt/beta-catenin signaling | Wnt/beta-catenin reporter cell assay, activator, plate reader | activation, % at 9.35 µM | 300,000 tested, 1.2% active; in the data active = activation above about 30%, passing the limit was not always enough; inconclusive = no clear call, values can overlap the other calls;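 note: 0% = neutral control wells and 100% = positive control wells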
esBAF inh = inhibitors of esBAF chromatin remodeling in mouse ES cells; 350,000 tested, 2% active; Bmi1-luciferase knock-in reporter, 24 h; 100% = twice the neutral-well signal; reporter increase, % at 12.5 µM; in the data active = activation above about 40%; inconclusive = no clear call, values can overlap the other calls;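 note: 0% = median of the plate's neutral control wells and 100% = double that signal; a rise in the Bmi1 reporter signal indicates esBAF inhibition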
Starred values were filed as active, the others as inactive; ? = inconclusive; / = no result given.

SMILES	PfHsp90 set2	MITF act	Glyco luc inh	Vif imaging	Wnt act	esBAF inh
CCCNC(=O)N1[C@H]2CC[C@@H]1C(C(=O)OC)=C(c1ccc(Cl)c(C(F)(F)F)c1)C2	7.4	14.0	-3.0	0.1	-4.3	-6.9
CC/C(=N\Nc1ccccc1)c1c(O)[nH]c(=O)[nH]c1=O	7.3	/	1.7	7.0	4.1	-5.1
O=C1CN=C(c2cc([N+](=O)[O-])ccc2Cl)c2cc([N+](=O)[O-])ccc2N1	5.4	/	-1.4	-3.1	46.8*	1.4
CC(C)(C)C(=O)c1cn(CC(=O)NCc2ccco2)c2ccccc12	-19.9	84.8*	2.5	3.2	-1.3	/
COC(=O)C1=C(c2ccc(Cl)c(C(F)(F)F)c2)C[C@@H]2CC[C@H]1N2C(=O)N1CCC(O)(c2ccc(Cl)cc2)CC1	-26.6	-19.2	-3.9	-4.3	-13.6	6.8
Oc1cc(Cl)c(Cl)c(Cl)c1Cl	104.2*	-4.7	2.3	15.7	3.3	-3.1
Oc1cc(O)cc(/C=C/c2ccc(O)cc2O)c1	?	94.3*	1.3	-0.1	/	-6.6
CN(C)C(=S)SSC(=S)N(C)C	108.2*	-55.1	5.5	3.3	-2.4	2.4
CCNC(=O)C1OC(n2cnc3c(N)ncnc32)C(O)C1O (stereo not drawn)	-0.5	12.8	6.2	50.7*	/	-13.4
O=C1NC(=S)NC(=O)C1=Cc1ccc(OCc2ccccc2)cc1	/	50.0	-2.5	10.0	6.5	44.4*
O=C(Cn1cc(C(=O)c2ccccc2F)c2ccccc21)NCc1ccco1	-10.2	-10.9	-2.4	-0.9	/	8.0
CN1C2CCC1CC(OC(=O)c1ccc(Cl)cc1)C2 (stereo not drawn)	14.4	3.5	-1.1	-1.3	-2.1	-7.0
CCCC[N+]12CCC(CC1)C(C(=O)c1cccs1)C2 (stereo not drawn)	7.0	-1.4	-2.9	6.7	/	/
Clc1ccc(C(Cn2ccnc2)OCc2csc3c(Cl)cccc23)c(Cl)c1 (stereo not drawn)	86.1*	-5.1	-5.2	-11.8	-8.0	-7.8
Oc1cc(Cl)c(Cl)cc1Cl	/	/	/	/	-2.3	/
Cc1ccc(O)c(CN2CCN(c3ccccc3)CC2)c1	66.2	8.6	/	/	-1.3	/
Cc1ccc2nc(-c3ccc(CN4CCC(n5c(=O)[nH]c6cc(Cl)ccc65)CC4)cc3)c(-c3ccccc3)nc2c1	/	/	/	/	0.2	/
O=[N+]([O-])c1ccc(N2CCOCC2)c2cccnc12	0.2	-11.2	1.4	5.0	-0.7	/
CN1C2CCC1/C(=C/c1ccccn1)C(=O)/C2=C\c1ccccn1	20.7	-96.6	-19.6	106.3*	-12.2	/
C=C(C)[C@@]12OC3(c4ccccc4)O[C@@H]1C1[C@@H]4O[C@]4(CO)[C@@H](O)[C@]4(O)C(=O)C(C)=C[C@H]4[C@@]1(O3)[C@H](C)[C@H]2OC(=O)/C=C/C=C/c1ccccc1 (stereo partly drawn)	/	-7.5	52.8*	?	/	-0.1
COc1cc(CC2C(=O)N(C)C(=O)N(C)C2=O)ccc1OCc1ccccc1	-13.8	42.7	-0.5	1.0	28.0	45.9*
O=c1cccc2n1CC1CC2CN(CC(O)CN2CC3CC(C2)c2cccc(=O)n2C3)C1 (stereo not drawn)	-3.4	-1.5	0.7	-4.3	0.2	-12.2
c1cncc(CNC2=NCCCCC2)c1	-10.5	-0.5	2.5	/	-3.2	-4.4
O=C(NC1(C(F)(F)F)Oc2ccccc2O1)N1CCC2(CC1)OCCO2	/	2.0	-5.0	?	/	6.1
COC(=O)[C@@H]1[C@@H](C(=O)OC)C2(c3ccccc3-c3ccccc32)N(c2ccc(Cl)cc2)N1C#N	-25.6	-93.0	3.9	-4.0	/	/
SMILES	PfHsp90 set2	MITF act	Glyco luc inh	Vif imaging	Wnt act	esBAF inh
CC(=NCC1CCCO1)c1c(O)n(C)c(=O)n(C)c1=O (stereo not drawn)	/	-5.8	0.2	-2.4	/	8.9
CC1=C(O)C(=O)C=C2C1=CC=C1C2(C)CCC2(C)C3CC(C)(C(=O)O)CCC3(C)CCC12C (stereo not drawn)	125.3*	-95.0	-19.6	46.5	1.3	-87.5
O=C(NC1(C(F)(F)F)Oc2ccc(Cl)cc2O1)N1CCC2(CC1)OCCO2 (stereo not drawn)	32.2	-20.3	-7.2	77.6*	/	-1.1
CCOC(=O)C1=C(N)OC2=C(C(=O)CCC2)[C@]12C(=O)N(CC(N)=O)c1ccccc12	8.0	1.7	1.0	-1.5	0.3	/
Clc1cccc(N2Cc3cc(-c4ccccc4)ccc3-n3nncc3C2)c1	/	/	39.6*	-9.9	-10.7	-55.8
Cc1nn(Cc2ccccc2Cl)c(C)c1C(=O)NC1CCCc2ccccc21 (stereo not drawn)	-1.4	-6.6	1.7	-0.7	1.4	/
COc1ccc(C2C(C#N)=C(N)Oc3c2c(=O)oc2ccccc32)cc1Cn1cc([N+](=O)[O-])cn1 (stereo not drawn)	8.8	1.6	0.9	-2.3	/	/
COc1ccc(C(O)CNC(C)C)c(F)c1OC (stereo not drawn)	29.3	6.0	1.6	16.6	13.2	-1.1
COC(=O)C[C@]1(C(=O)OC)CN(C#N)N(c2ccc(Cl)cc2)C12c1ccccc1-c1ccccc12	-10.4	-94.9	-19.2	57.2*	-21.7	/
COC(=O)[C@@H]1C[C@H]1[C@@H](NP(=O)(c1ccccc1)c1ccccc1)c1ccccc1	-15.2	-6.2	32.0*	19.8	10.5	9.3
O=c1[nH]c(=O)n(-c2ccc(Cl)cc2)c(O)c1C=NCCN1CCCCC1	-11.0	7.9	1.3	-1.4	-0.9	-2.7
CCCC(=O)c1cc(CP(=O)(OCC)OCC)oc1C	/	/	0.9	50.1*	2.5	-7.7
CN(C)C(=O)Oc1ccc2c(c1)O/C(=C\c1ccc(Cl)cc1)C2=O	-5.7	103.7*	-1.3	3.2	8.9	?
O=C(c1ccccc1)C1NC1c1ccccc1 (stereo not drawn)	-5.4	18.2	-2.4	11.0	-3.9	49.1*
COc1ccc(OC)c(N2C(=O)NC(=O)/C(=C\c3ccc([N+](=O)[O-])s3)C2=O)c1	90.7*	-3.0	2.0	-5.6	-0.6	-1.6
O=[N+]([O-])c1ccc(N2CCOCC2)c2c1no[n+]2[O-]	/	/	-18.1	106.1*	-10.0	-83.0
CC(C)NS(=O)(=O)c1ccc(OCC(=O)N2CCN(C)CC2)cc1	0.2	-2.0	0.7	20.5	1.0	-1.7
CC/C(=N\NC(N)=O)c1c(O)[nH]c(=O)[nH]c1=O	1.0	-1.5	0.7	-4.9	73.6*	/
CC(=O)c1cc(C(C)=O)c(C)[n+](C)c1C	4.3	/	2.2	91.0*	0.2	-3.7
CN1C(=O)NC(=O)C(C)(C2=CCCCC2)C1=O (stereo not drawn)	/	99.9*	-0.1	17.4	0.1	27.5
CCOP(=O)(Nc1ccc2c(c1)C(=NNC(N)=S)c1ccccc1-2)OCC	14.7	-7.8	16.5	-5.9	-2.5	/
COc1ccc(-c2ccc3c(c2)CN(c2cccc(Cl)c2)Cc2cnnn2-3)cc1	/	/	-0.3	4.9	-3.1	14.9
